Screens as filed in PubChem.
HT1080-NT tox: kills 2HG-producing HT-1080-NT fibrosarcoma cells; Potency, µM (series often up to 46.1 µM), without a hit: top-dose activity, negative = less viability, hits mostly cytotoxic; HT-1080-NT fibrosarcoma viability, CellTiter-Glo ATP luminescence, 48 h; actives 1.6% (n = 360,000);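 note: NT is the 2HG producing partner of a matched IDH1 knockdown line; 0% = DMSO-treated cells and -100% = media-only wells without cells; nearly all actives have a fitted effect of over 55% in size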
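Read-out is CellTiter-Glo luminescence after 10 minutes at room temperature, following 48 hours' compound treatment of HT-1080-NT cells (750 cells/well, RPMI, 5% FBS, 37 degrees C).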
TDP1 cell CPT: DT40-hTDP1 cell growth loss with CPT | chicken DT40 Tdp1-/-;hTDP1 cells + 20 nM CPT, ATP luminescence, 48 h | Potency, µM (top dose mostly 46.2 µM), inactives show top-dose activity change, negative = growth inhibition, most hits filed as inhibitors | actives 12% (n = 420,000) | AID 686979; note: % is set by controls: 0 for no effect and ±100 for the full control effect; nearly all actives have a fitted effect of over 55% in size
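Chicken DT40 Tdp1-/- cells stably complemented with human TDP1 were seeded at 400 cells/well in medium containing 20 nM camptothecin, exposed to pin-transferred compounds, and grown at 37 °C for at least 48 hr. Viability was read as ATP luminescence.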
TGFb inhibitor: blocks TGF-b signaling | HepG2 CAGA-GFP TGF-b/SMAD3 reporter, GFP fluorescence, 18 h; TGF-beta stimulated, 500 pg/mL final | actives 1.2% (n = 410,000) | Potency, µM (top dose mostly 46.1 µM), inactives show at the top dose activity, negative = inhibition, actives largely listed as inhibitors | AID 588855; note: % is set by controls: 0 for no effect and ±100 for the full control effect; nearly all actives have a fitted effect of over 65% in size
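HEPG2 CAGA-GFP cells (1000/well, DMEM with 1% FBS) were pre-incubated 2 h at 37 degrees C, given compound by pin tool, then stimulated with TGF-beta at 500 pg/mL final for 18 h before per-cell GFP fluorescence imaging.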
TDP1 cell noCPT: qHTS for Inhibitors of human tyrosyl-DNA phosphodiesterase 1 (TDP1): qHTS in cells in absence of CPT; DT40 Tdp1-/- hTDP1 cells, no CPT, ATP luminescence, 48 h; Potency, µM (titrated, usually from 46.2 µM), without a hit: at the top dose activity change, negative = growth inhibition, actives largely listed as inhibitors; actives 15% (n = 420,000); note: % is set by controls: 0 for no effect and ±100 for the full control effect; nearly all actives have a fitted effect of over 55% in size
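No-CPT arm: Tdp1-/-;hTDP1 DT40 cells (400/well) plus compounds, incubated ≥48 hr at 37 °C. Readout CellTiter-Glo luminescence.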
HepG2 tox: HepG2 cytotoxicity, counter-screen for TGF-b inhibitors; actives 0.76% (n = 410,000); HepG2 CAGA-GFP viability, ATP luminescence, 18 h; Potency, µM (titrated, usually from 46.1 µM), for inactives: at the highest dose activity change, negative = cytotoxicity, hits mostly cytotoxic
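CellTiter-Glo luminescence gave cytotoxicity after 18 hours at 37 degrees C. The cells were HepG2 CAGA-GFP in 1% FBS DMEM, stimulated with 500 pg/mL TGF-beta after compound addition. %Activity was normalised to no-cell wells (complete cell-killing) and DMSO (no toxicity), and curves were fitted and classified.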
HT1080 IDH1KD tx: toxicity to HT-1080 IDH1 knockdown cells (counter line); actives 2% (n = 360,000); Potency, µM (highest dose often 46.1 µM), without a hit: at the top dose activity, negative = toxicity, most hits filed as cytotoxic; HT-1080 IDH1 knockdown viability, ATP luminescence, 48 h;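 note: 0% = DMSO wells and -100% = cell-free medium wells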
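HT-1080-IDH1KD cells (IDH1 knocked down), 750/well in RPMI with 5% FBS, treated with compound 48 h at 37 degrees C. Viability by CellTiter-Glo luminescence, normalised to DMSO and no-cell wells; concentration-response curves classed.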
An asterisk follows results filed as active; [ ] = another dose, or the depositor's remark. Most compounds without a hit are left out; they make up all but 17% or so of the library. Calls come from the whole dose curve; as a rule, active = well fitted curve in the direction sought with a large enough effect; inconclusive = small, poorly fitted or top-dose-only effect, or another doubt; inactive = no such curve, though single readings can be large; an effect the other way counts as inactive or inconclusive. Potency is the fitted concentration of half-maximal effect.

How did O=C(/C=C/c1ccco1)Nc1cccc(S(=O)(=O)N2CCOCC2)c1 do in these assays?
HT1080-NT tox: 22.3%; TDP1 cell CPT: -8.9%; TGFb inhibitor: -11.9%; TDP1 cell noCPT: -13.0%; HepG2 tox: 6.8%; HT1080 IDH1KD tx: inconclusive

What do the screens show for `O=C1c2c(O)ccc(O)c2C(=O)c2c(NCCNCCO)ccc(NCCNCCO)c21`?
HT1080-NT tox: 1.46µM*; TDP1 cell CPT: 0.184µM*; TGFb inhibitor: 1.58µM*; TDP1 cell noCPT: 0.0326µM*; HepG2 tox: -42.9%; HT1080 IDH1KD tx: 23.1µM*

What do the screens show for `COc1ccccc1Nc1ccc(NS(=O)(=O)c2ccc(C(C)=O)cc2)cc1`?
HT1080-NT tox: -0.1%; TDP1 cell CPT: -18.6%; TGFb inhibitor: 0.0%; TDP1 cell noCPT: 16.4µM*; HepG2 tox: 4.0%; HT1080 IDH1KD tx: -2.2%

Results for CCOc1ccc(C(=O)Nc2sc3c(c2C(=O)OC)CC(C)(C)NC3(C)C)cc1 ?
HT1080-NT tox: -15.2%; TDP1 cell CPT: inconclusive; TGFb inhibitor: 12.4%; TDP1 cell noCPT: 16.4µM*; HepG2 tox: -9.9%; HT1080 IDH1KD tx: -15.6%

Results for O=C1CSC(c2ccc([N+](=O)[O-])cc2)N1Cc1ccccc1 (configuration not stated) ?
HT1080-NT tox: -1.6%; TDP1 cell CPT: inconclusive; TGFb inhibitor: 2.1%; TDP1 cell noCPT: -21.1%; HepG2 tox: 3.5%; HT1080 IDH1KD tx: 0.2%

What do the screens show for `CC(=O)N1CCC[C@H]1C(=O)NCC1Cc2cc(F)cc(-c3ccc(F)c(C)c3)c2O1` (some centres not stated)?
TDP1 cell CPT: -4.1%[9.04 µM]; TDP1 cell noCPT: -22.8%

How did CCOc1ccc(/C=C/c2ccc3ccccc3n2)cc1OCC do in these assays?
TDP1 cell CPT: 2.82µM*; TGFb inhibitor: -1.8%; TDP1 cell noCPT: 2.51µM*; HepG2 tox: -8.6%

Results for NC(=O)Nc1cccc2ccccc12 ?
HT1080-NT tox: 7.9%; TDP1 cell CPT: 11.2%; TGFb inhibitor: -10.4%; TDP1 cell noCPT: 1.5%; HepG2 tox: -18.1%; HT1080 IDH1KD tx: 0.1%

Results for COc1ccc(CCN(C)Cc2ccc(OC)c(OCc3ccccc3)c2)cc1OC ?
HT1080-NT tox: -7.8%; TDP1 cell CPT: inconclusive; TGFb inhibitor: 21.0%; TDP1 cell noCPT: 23.1µM*; HepG2 tox: -31.6%; HT1080 IDH1KD tx: inconclusive

What do the screens show for `Cc1ccc(C(=O)c2oc3ccccc3c2NC(=O)c2cc(-c3ccc(Cl)cc3)on2)cc1`?
TDP1 cell CPT: 10.2%; TGFb inhibitor: 7.6%; TDP1 cell noCPT: -3.6%; HepG2 tox: -16.9%

Results for O=C(C1=C[C@H](c2coc3ccccc3c2=O)C[C@H](OCc2ccc(CO)cc2)O1)N1CCN(Cc2ccc3c(c2)OCO3)CC1 ?
HT1080-NT tox: -5.4%; TDP1 cell CPT: 7.31µM*; TGFb inhibitor: -4.2%; TDP1 cell noCPT: 7.31µM*; HepG2 tox: -5.9%; HT1080 IDH1KD tx: -4.2%

What do the screens show for `Cc1ccc(S(=O)(=O)N2CCC(=O)N(C(COCc3cccc(C(F)(F)F)c3)C(C)C)CC2)cc1` (configuration not stated)?
HT1080-NT tox: -14.3%; TDP1 cell CPT: 16.4µM*; TGFb inhibitor: inconclusive; TDP1 cell noCPT: 20.6µM*; HepG2 tox: -22.4%; HT1080 IDH1KD tx: -27.8%

Results for O=C(OCC(=O)N(Cc1ccccc1)Cc1ccccc1)c1ccccc1NCCO ?
HT1080-NT tox: inconclusive; TDP1 cell CPT: inconclusive; TGFb inhibitor: -4.4%; TDP1 cell noCPT: inconclusive; HepG2 tox: 4.7%; HT1080 IDH1KD tx: -14.4%
